The whole screen tested about 310,000 compounds, of which about 14,000 (4.5%) showed an effect of 50% or more. The effect is printed as a negative number. Shown is part of a subset that was picked to be rich in strong results.
What follows are molecules tested against human ether-à-go-go-related gene (hERG) potassium channel (human, UniProt Q12809) (assay: primary screen, population patch clamp on CHO cells stably expressing hERG; higher = less effect of the substance).
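Also: peak tail current of the secondary pulse compared with the same well before compound.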

Sequence of human ether-à-go-go-related gene (hERG) potassium channel (Q12809 whole entry, looked up): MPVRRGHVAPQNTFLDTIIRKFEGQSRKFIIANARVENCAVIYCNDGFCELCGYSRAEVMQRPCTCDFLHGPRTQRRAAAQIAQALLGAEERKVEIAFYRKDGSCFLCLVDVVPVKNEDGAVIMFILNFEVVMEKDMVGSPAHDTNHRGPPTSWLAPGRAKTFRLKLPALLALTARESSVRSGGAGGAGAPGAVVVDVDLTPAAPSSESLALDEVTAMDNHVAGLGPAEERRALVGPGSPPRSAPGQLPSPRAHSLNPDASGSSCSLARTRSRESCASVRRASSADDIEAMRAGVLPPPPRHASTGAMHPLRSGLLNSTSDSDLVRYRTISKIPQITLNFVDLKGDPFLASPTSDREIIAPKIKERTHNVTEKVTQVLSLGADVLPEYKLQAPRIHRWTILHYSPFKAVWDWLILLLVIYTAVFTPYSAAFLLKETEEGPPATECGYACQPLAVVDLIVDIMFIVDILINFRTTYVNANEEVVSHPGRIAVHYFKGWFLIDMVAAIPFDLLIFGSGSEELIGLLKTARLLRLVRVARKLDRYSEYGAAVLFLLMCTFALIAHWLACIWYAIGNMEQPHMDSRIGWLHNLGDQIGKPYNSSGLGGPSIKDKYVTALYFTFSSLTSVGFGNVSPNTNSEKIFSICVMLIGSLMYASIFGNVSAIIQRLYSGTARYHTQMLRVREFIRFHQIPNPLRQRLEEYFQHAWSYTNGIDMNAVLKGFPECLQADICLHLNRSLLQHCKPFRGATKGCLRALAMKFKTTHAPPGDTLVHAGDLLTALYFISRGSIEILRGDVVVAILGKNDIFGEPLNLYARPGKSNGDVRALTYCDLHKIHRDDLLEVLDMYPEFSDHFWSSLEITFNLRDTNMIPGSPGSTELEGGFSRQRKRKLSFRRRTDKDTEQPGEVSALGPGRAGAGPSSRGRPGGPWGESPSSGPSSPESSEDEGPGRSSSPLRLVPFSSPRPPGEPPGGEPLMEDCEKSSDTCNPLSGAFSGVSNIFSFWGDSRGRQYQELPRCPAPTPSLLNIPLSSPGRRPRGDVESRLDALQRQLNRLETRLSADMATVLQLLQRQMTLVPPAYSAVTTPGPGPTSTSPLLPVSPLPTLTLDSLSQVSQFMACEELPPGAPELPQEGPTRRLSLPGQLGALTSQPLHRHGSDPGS

Compared with `Cc1oc(-c2ccc(Cl)cc2)cc1C(=O)NC1CCN(Cc2ccccc2)CC1`, `CC(NC(=O)c1cccc(S(=O)(=O)N2CCN(Cc3ccccc3)CC2)c1)c1ccc(Br)cc1` (stereo not shown) is lower in “hERG current change (%, negative = inhibition) at 10uM” value: 1.09% for the first, -17.6% for the second.

First: CCc1cc(=O)oc2cc(C)cc(OC(C)C(=O)NCC(O)c3ccccc3)c12 (stereo not shown)
Second: COc1ccc(CN(C)C(=O)Cn2ccc(NC(=O)OCc3ccccc3)nc2=O)cc1OC
The “hERG current change (%, negative = inhibition) at 10uM” value of the first is higher: 4.7% for the first, -20.4% for the second.

Going from `Cc1ccc(CNC(=O)NC23CC4CC(CC(C4)C2)C3)cc1` to `O=C(NCc1ccccc1)c1cccc(S(=O)(=O)N2CCCCC2)c1`, the “hERG current change (%, negative = inhibition) at 10uM” value falls from 7.24% to -52.5%.

First: CCn1cc(C(=O)NCC(OC)OC)c(=O)c2cc(S(=O)(=O)N3CCC(C)CC3)ccc21
Second: CC(C)OCCCN(C)C1CCN(S(=O)(=O)c2csc(C(N)=O)c2)CC1
The “hERG current change (%, negative = inhibition) at 10uM” value of the first is lower: -28.8% for the first, 13.1% for the second.

Going from `CSc1ccc(CNc2cccc3ccccc23)cc1` to `COc1ccc(CN(C)C(=O)c2cccc(Oc3ccccc3)c2)c(OC)c1OC`, the “hERG current change (%, negative = inhibition) at 10uM” value falls from 2.23% to -20.6%.

Going from `CCOC(=O)c1c(NC(=O)c2ccc(Br)o2)sc2c1CCCC2` to `O=C(O)c1c2c(nc3ccc(Cl)cc13)CCC2`, the “hERG current change (%, negative = inhibition) at 10uM” value rises from -9.78% to 4.39%.

First: Fc1ccc2nc3c(nc2c1)CCCC3
Second: Cc1ccc2c(c1)c1c3n2CCN=C3CCC1.Cl
The “hERG current change (%, negative = inhibition) at 10uM” value of the first is higher: 15.3% for the first, -76.3% for the second.

First: COCCCn1c(SCC(N)=O)nnc1-c1ccccc1
Second: CSc1nc(C)c(Oc2ccccc2)c(=O)n1C
The “hERG current change (%, negative = inhibition) at 10uM” value of the first is lower: -0.75% for the first, 5.82% for the second.

Compared with `Cc1ccccc1CC1(CO)CCCN(C(=O)c2cc(Cl)ccc2F)C1` (stereo not shown), `Cc1ccccc1CC1(CO)CCCN(C(=O)c2ccccc2Cl)C1` (stereo not shown) is lower in “hERG current change (%, negative = inhibition) at 10uM” value: -16.5% for the first, -81.5% for the second.

Going from `Cc1ccccc1CC1(CO)CCCN(C(=O)c2ccccc2N(C)C)C1` (stereo not shown) to `O=C(c1ccccc1)N1CCC(O)(c2cccnc2)CC1`, the “hERG current change (%, negative = inhibition) at 10uM” value rises from -1.63% to 16.1%.

Going from `O=C(O)CC1Sc2nc3ccccc3n2C1=O` (stereo not shown) to `CCC1CCCCN1C(=O)NC(=O)c1ccccc1` (stereo not shown), the “hERG current change (%, negative = inhibition) at 10uM” value rises from 8.05% to 30.3%.

Compared with `Cc1ccc2c(c1)c1c(n2C)C(=O)CCC1`, `CCn1c2c(c3cc(Cl)ccc31)CCCC2=O` is lower in “hERG current change (%, negative = inhibition) at 10uM” value: 11.8% for the first, 3.71% for the second.

Compared with `OC1CN=C2CCCc3c2n(c2ccc(Cl)cc32)C1` (stereo not shown), `c1cc2c(cc1C1CCCCC1)c1c3n2CCN=C3CCC1` is higher in “hERG current change (%, negative = inhibition) at 10uM” value: -72.3% for the first, -33.9% for the second.

Going from `CS(=O)(=O)O.O=C(O)c1ccc2c(c1)c1c3n2CCNC3CCC1` (stereo not shown) to `CS(=O)(=O)O.c1ccc(-c2ccc3c(c2)c2c4n3CCN=C4CCC2)cc1`, the “hERG current change (%, negative = inhibition) at 10uM” value falls from 20.7% to -61.5%.

First: Cc1cc(S(=O)(=O)N2CCN=C2c2ccccc2)ccc1F
Second: O=C(NCc1ccccc1F)c1cccc(S(=O)(=O)N2CCCCCC2)c1
The “hERG current change (%, negative = inhibition) at 10uM” value of the first is lower: 7.23% for the first, 7.87% for the second.

First: CCO.Cn1c2c(c(=O)n(C)c1=O)C1(C(=O)Nc3ccccc31)C(C#N)=C(N)O2 (stereo not shown)
Second: CC(NC(=O)c1cc(S(=O)(=O)N2CCCC2)cn1C)c1ccccc1 (stereo not shown)
The “hERG current change (%, negative = inhibition) at 10uM” value of the first is higher: 8.3% for the first, -0.137% for the second.

Going from `CC(C)OCCCN(C)C1CCN(S(=O)(=O)c2ccc(-c3cc(C(F)(F)F)no3)s2)CC1` to `CC(C)OCCCN(C)C1CCN(S(=O)(=O)c2ccc(-c3ccc(=O)[nH]n3)s2)CC1`, the “hERG current change (%, negative = inhibition) at 10uM” value rises from -54.6% to -35.8%.

Compared with `Cc1ccccc1C(=O)NC(=S)Nc1ccc(S(=O)(=O)N2CCOCC2)cc1`, `O=C(NCc1ccccc1CN1CCCC1)c1cccc(S(=O)(=O)N2CCOCC2)c1` is lower in “hERG current change (%, negative = inhibition) at 10uM” value: -40% for the first, -44.5% for the second.

Compared with `O=C(NCc1ccccc1CN1CCCC1)c1cccc(S(=O)(=O)N2CCCC2)c1`, `O=C(NCCc1ccccc1)c1cccc(S(=O)(=O)N2CCCCC2)c1` is higher in “hERG current change (%, negative = inhibition) at 10uM” value: -55.1% for the first, 5.18% for the second.

First: O=C(NCc1cccc(Cl)c1)c1cccc(S(=O)(=O)N2CCCCC2)c1
Second: CC(NC(=O)c1cccc(S(=O)(=O)N2CCCCCC2)c1)c1ccccc1 (stereo not shown)
The “hERG current change (%, negative = inhibition) at 10uM” value of the first is higher: 7.08% for the first, -58.2% for the second.

Going from `CN1CCN(S(=O)(=O)c2cccc(C(=O)N(C)C(c3ccccc3)c3ccccc3)c2)CC1` to `Cc1ccc(C(NC(=O)c2cccc(S(=O)(=O)N3CCN(C)CC3)c2)c2ccccc2)cc1` (stereo not shown), the “hERG current change (%, negative = inhibition) at 10uM” value falls from -4.72% to -61.8%.

In the case of `CN1CCN(S(=O)(=O)c2cccc(C(=O)O)c2)CC1`, the “hERG current change (%, negative = inhibition) at 10uM” value is reported as 10.8%.
